Hits are enriched below; roughly 1.4% of the tested compounds scored in any of these assays.
KCNH2 3.1 block: inhibitors of human KCNH2 3.1 potassium channel isoform; U2OS KCNH2 3.1, thallium flux FluxOr; hits give low values; activity change, % (tested at about 1.8 µM); 0.95% of 340,000 active; AID 720553;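 active = maximum activity change below -70%; inconclusive = maximum activity change from -70% to -50%; inactive = maximum activity change above -50%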;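 note: thallium influx rate constant from kinetic fluorescence after stimulation buffer; % is set by controls: 0 for no effect and ±100 for the full control effect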
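U2OS cells transduced with KCNH2 3.1 mutant virus (1.77 x 10^8 /mL, 4 h), plated overnight at 37 C, loaded 45 min with FluxOr dye plus Red40 quencher. Thallium flux rate constant from kinetic reads after stimulation buffer, normalised to controls.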
PTHR1 agonist: agonists of human PTHR1 parathyroid hormone receptor; Q03431; HEK293 GP2 PTHR1 cells, GloSensor cAMP luminescence, 1 h; Potency, µM (series often up to 115 µM), for inactives: at the top dose activation, hits mostly activators; 0.075% of 410,000 active; note: potency is the fitted concentration of half-maximal effect; nearly all actives have a fitted effect of over 55% in size
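HEK-293-derived GP2 cells expressing PTHR1 and a GloSensor cAMP reporter, 3,000/well, plated overnight, given luciferin plus IBMX (each 0.5 mM as added) for 1 h at 37 °C, then compound for 1 h at 37 °C. Luminescence was read after 15 min at room temperature.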
hERG WT inh: inhibitors of human wildtype KCNH2 potassium channel; U2OS, BacMam KCNH2, thallium flux FluxOr; hits give low values; 0.37% of 340,000 active; activity change, % at 1.84 µM; Q12809;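 active = maximum activity change below -70%; inconclusive = maximum activity change between -70% and -50%; inactive = maximum activity change above -50%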; note: % is set by controls: 0 for no effect and ±100 for the full control effect
Target sequence (Q12809 whole entry, looked up): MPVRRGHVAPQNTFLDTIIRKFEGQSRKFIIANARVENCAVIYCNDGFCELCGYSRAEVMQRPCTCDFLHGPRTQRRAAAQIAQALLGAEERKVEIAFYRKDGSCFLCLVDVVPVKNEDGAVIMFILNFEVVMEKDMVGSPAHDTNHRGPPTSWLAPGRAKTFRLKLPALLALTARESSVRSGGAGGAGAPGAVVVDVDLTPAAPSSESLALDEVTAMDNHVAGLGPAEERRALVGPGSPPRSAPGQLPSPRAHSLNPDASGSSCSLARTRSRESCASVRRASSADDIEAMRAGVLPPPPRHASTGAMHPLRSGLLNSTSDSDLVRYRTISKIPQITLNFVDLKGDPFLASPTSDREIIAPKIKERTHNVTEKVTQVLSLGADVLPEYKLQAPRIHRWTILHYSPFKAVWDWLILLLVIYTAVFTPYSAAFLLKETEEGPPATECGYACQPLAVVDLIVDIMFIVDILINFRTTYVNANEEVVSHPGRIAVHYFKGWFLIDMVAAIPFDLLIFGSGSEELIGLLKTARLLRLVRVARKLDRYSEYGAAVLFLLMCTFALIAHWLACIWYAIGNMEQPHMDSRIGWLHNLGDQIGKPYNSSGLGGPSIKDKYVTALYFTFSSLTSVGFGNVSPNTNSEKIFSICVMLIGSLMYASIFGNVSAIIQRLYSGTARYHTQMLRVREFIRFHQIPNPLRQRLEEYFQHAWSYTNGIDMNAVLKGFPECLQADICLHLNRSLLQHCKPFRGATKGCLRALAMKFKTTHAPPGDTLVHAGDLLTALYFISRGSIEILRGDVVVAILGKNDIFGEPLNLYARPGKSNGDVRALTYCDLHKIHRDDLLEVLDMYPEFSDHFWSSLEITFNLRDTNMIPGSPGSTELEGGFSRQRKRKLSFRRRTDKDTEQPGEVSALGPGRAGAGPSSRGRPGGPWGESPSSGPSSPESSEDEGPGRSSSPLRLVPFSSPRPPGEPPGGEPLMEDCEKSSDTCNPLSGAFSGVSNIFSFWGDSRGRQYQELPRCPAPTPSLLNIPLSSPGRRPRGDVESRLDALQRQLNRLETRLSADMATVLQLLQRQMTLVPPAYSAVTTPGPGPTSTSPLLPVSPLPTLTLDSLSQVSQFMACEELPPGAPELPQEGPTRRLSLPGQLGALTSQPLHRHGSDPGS
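U2OS cells transduced with wild-type KCNH2 virus are loaded with FluxOr dye for 45 min, and thallium flux is measured in kinetic reads before and after stimulation buffer. Rate constants are normalized to DMSO controls.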
Glioma ERSR ind: ER stress response induction in glioma | U87-MG GRP78 promoter luciferase reporter, 16 h | Potency, µM, for inactives: at the top dose activation, hits mostly activators | 0.02% of 420,000 active | AID 602332; note: potency is the fitted concentration of half-maximal effect; series mostly up to about 76 µM; % of control where 0% means no effect; nearly all actives have a fitted effect of over 35% in size
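Stably transfected U87-MG human glioma cells carrying a GRP78-based luminescent sensor were seeded at 1000 cells/well, pin-dosed with compounds and incubated 16 h. Luciferase reagent was then added, and end-point luminescence was read after 10 min at room temperature.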
RXFP1 antag: RXFP1 (human) relaxin receptor antagonism; Q9HBX9; HEK293-RXFP1, relaxin-stimulated cAMP HTRF, 30 min; hits give low values; activity change, negative = inhibition, % at 57.5 µM; 0.59% of 350,000 active; AID 1259400;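 active = activity change of -60% or lower, but not beyond a set lower limit; inconclusive = change between -60% and -40%, or beyond the set limit; inactive = change above -40%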; note: % is set by controls: 0 for no effect and ±100 for the full control effect
RXFP1 agonist: agonists of human relaxin receptor RXFP1. Q9HBX9. HEK293T-RXFP1 cAMP TR-FRET, 30 min; response scale: percent of porcine relaxin response, buffer zero. Potency, µM (titrated, usually from 57.5 µM), for the others: at the top dose activation, actives largely listed as activators. 0.3% of 370,000 active; note: potency is the fitted concentration of half-maximal effect; % is set by controls: 0 for no effect and ±100 for the full control effect; nearly all actives have a fitted effect of over 60% in size
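HEK293 cells stably expressing RXFP1, treated 30 min at 37C with compounds plus PDE4 inhibitor Ro 20174; cAMP measured by HTRF TR-FRET. Normalized to buffer and 29 nM porcine relaxin; EC50 by Hill fit.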
* marks the source's active call; other numbers are inactive results; i = inactive; ? = inconclusive; nt = no result shown; ! = not confirmed by another sample; [ ] = another dose, or the depositor's remark. Unless noted, calls come from the whole dose curve; as a rule, active = well fitted curve in the direction sought with a large enough effect; inconclusive = small, poorly fitted or top-dose-only effect, or another doubt; inactive = no such curve, though single readings can be large; an effect the other way counts as inactive or inconclusive.

SMILES	KCNH2 3.1 block	PTHR1 agonist	hERG WT inh	Glioma ERSR ind	RXFP1 antag	RXFP1 agonist
CCC(CC)NC(=O)c1cccc([N+](=O)[O-])c1C	-14	-23%	3	-4%	0	6%
CCCCCC1CC(CC(=O)Nc2ccc([N+](=O)[O-])cc2)C(=O)O1 (stereo unspecified)	-71*	-36%	nt	0%	-2	0%
O=c1[nH]cc(CN2CCOCC2)c(=O)[nH]1	-82*	-11%	-2	-5%	5	nt
CCC(C(=O)Nc1ccccc1N1CCCC1)c1ccccc1 (stereo unspecified)	-37	-23%	-4	-6%	-68*	0%
O=C(c1ccc(N2CCCC2)c([N+](=O)[O-])c1)N1CCN(S(=O)(=O)c2ccc(Cl)cc2)CC1	-17	i	-1	-2%	-64*	0%
O=C1CNC(=S)N1Cc1ccccc1Cl	6	i	10	0%	11	0%
CCSc1nc(=S)cc(C)[nH]1	-1	i	1	-2%	-75*	2%
COc1ccccc1-n1cnnc1SCC(=O)Nc1ccccc1	-86*	-9%	-1	8%	-7	-1%
CC(C)(C)c1ccc(C(=O)Nn2cnnc2)cc1	6	i	-3	6%	-5	-4%
Cc1ccc2sc(N(CCCN(C)C)C(=O)c3ccc(Br)s3)nc2c1C	-14	-6%	20	-5%	-77*	7%
COc1cc(SC)ccc1C(=O)Nc1ccc(C)cc1C	-82*	-21%	-4	1%	8	-2%
Cc1cccc(OCC(O)Cn2c(=N)n(CCN3CCCCC3)c3ccccc32)c1 (stereo unspecified)	?	2%[57.5 µM]	35	-5%	-63*!	2%
Cc1noc(C)c1S(=O)(=O)N(C)C[C@H]1Oc2ccc(NC(=O)NC(C)C)cc2C(=O)N([C@H](C)CO)C[C@@H]1C	16	-19%	-6	-2%	nt	nt
COc1ccc(C(=O)Oc2cc3c4c(c2)C(C)=CC(C)(C)N4C(=O)C3=O)cc1OC	-72*	-35%	16	2%	-2	0%
CCN(CC(=O)Nc1c(F)cccc1F)C(=O)c1ccc(C(=O)c2ccccc2)cc1	7	-20%	0	-1%	1	-1%
Cc1ccc(C(C2=C(O)CC(C)(C)CC2=O)C2C(=O)CC(C)(C)CC2=O)s1 (stereo unspecified)	-5	-70%[57.5 µM]	1	-14%	?	0%
COc1ccc(C(=O)C2CCCN(C/C=C/c3ccccc3OC)C2)c(OC)c1 (stereo unspecified)	-71*	-12%	29	-4%	-8	0%
Cc1nc(CNS(=O)(=O)c2cccc(F)c2)cs1	7	-17%[57.5 µM]	-1	-4%	3	0%
CSc1ccc(CN2CCC(n3nccc3NC(=O)c3ccccc3C)CC2)cc1	-123*	-12%	-126*	3%	-10	2%
O=C(NCCN1CCCC1)c1cccc(Cl)c1	30	i	5	1%	-26	2%
Cc1cccc(CCN(C(=O)c2csnn2)C(C(=O)NC2CCCC2)c2ccco2)c1 (stereo unspecified)	4	6%	-4	-4%	-73*	3%
O=C(CN(c1ccccc1Cl)S(=O)(=O)c1ccccc1)N/N=C/c1ccccc1C(=O)O	-2	i	7	-3%	?	0%
O=C(Nc1cccc(Cl)c1)Nc1ccc(Br)cc1F	-18	-50%	10	2%	nt	2%
CCOc1ccc(NC(=O)CN2CCN(CC(=O)Nc3ccc(C(=O)OC)cc3)CC2)cc1	-83*	i	?	-3%	3	0%
CCN(Cc1ccccc1)C(=O)CC(=O)N(CC)Cc1ccccc1	11	i	-8	-4%	7	-1%
SMILES	KCNH2 3.1 block	PTHR1 agonist	hERG WT inh	Glioma ERSR ind	RXFP1 antag	RXFP1 agonist
CN(C)c1ccc(NC(=O)Nc2nnc([C@H]3C[C@H](O)[C@@H](CO)O3)s2)cc1	nt	-15%	nt	?	nt	nt
O=C(NC1CCN(CC(=O)N(c2ccccc2)c2ccccc2)CC1)c1ccc([N+](=O)[O-])cc1	-111*	-30%	-77*	0%	-18	-3%
O=C(COC(=O)c1ccc(Cl)nc1)c1ccc2c(c1)OCCO2	13	i	-107*	6%	-3	1%
CCCCc1ccc(NC(=O)CSc2nc(=O)n(CCN(C)C)c3c2CCC3)cc1	-8	-33%	22	-3%	-85*	0%
CCOP(=O)(OCC)C(Nc1ccc(F)cc1)c1ccccc1 (stereo unspecified)	5	-25%	1	-3%	16	-4%
Cn1c2c(c(=O)n(C)c1=O)C(c1ccccc1F)C(C#N)=C(N)O2 (stereo unspecified)	1	-14%	7	-4%	-26	2%
CC(C)(C)c1ccc(C(=O)Nc2onc3c2CCCC3)cc1	nt	-7%	nt	-9%	-60*	-1%
CC(C)(C)NC(=O)/C=N/O	1	i	1	-5%	-12	-1%
Cc1ccccc1OCC(=O)Nc1ccc2c(c1)COC2=O	-8	-24%[57.5 µM]	-2	1%	-10	0%
Cc1coc2c(C)c3oc(=O)c(CCC(=O)NCCCN4CCOCC4)c(C)c3cc12	11	-12%	0	-2%	nt	3%
Cn1c(CN2CCN(C(=O)c3ccccc3)CC2)nc2cc([N+](=O)[O-])ccc21	-3	-11%	11	2%	-4	1%
O=C(NCc1ccccc1)c1onc(CSc2ccc(F)cc2)c1C(=O)NCCCN1CCOCC1	-81*	-9%	?	-3%	nt	-2%
CCOC(=O)COc1ccc(/C=C/[N+](=O)[O-])c(OCC(=O)OCC)c1	-38	-35%[57.5 µM]	14	-7%	-69*	3%
OC(CNCc1ccc(-c2ccccc2)cc1)c1ccccc1 (stereo unspecified)	-16	i	2	0%	-61*	2%
Cc1cc(C)c2c(n1)SCC(=O)N2CC(=O)Nc1ccc(C)c(C)c1	-130*	2%	2	-7%	nt	0%
O=C(O)c1cccc(Nc2ncnc3ccc(Br)cc23)c1	9	8.9µM*!	-10	-5%	6	15%
COc1ccc(C(=O)CC(=O)C(=O)Nc2cccc(F)c2)cc1	-34	-26%	-5	-1%	-3	2%
c1ccc(-c2nc3ccccn3c2NCc2ccc3c(c2)OCO3)cc1	-34	-15%	3	0%	11	6%
C[C@H](CO)N1C[C@H](C)[C@@H](CN(C)S(=O)(=O)c2cn(C)cn2)Oc2c(NC(=O)Nc3ccc4c(c3)OCO4)cccc2C1=O	-123*	-16%	-4	-3%	nt	nt
CN(c1ccccc1)c1ccc(/C=C/[N+](=O)[O-])cc1	-47	-29%	-14	-17%	-108*	0%
CCOc1ccc(NC(=O)C(=O)NCC(c2cccnc2)N2CCc3ccccc32)cc1 (stereo unspecified)	nt	-92%	nt	-6%	-64*	1%
Cc1ccn2c(=O)nc(SCC(=O)N3CCCC3)nc2c1	3	i	-4	-1%	-7	8%

Screening results: PubChem, National Center for Advancing Translational Sciences (NCATS)
